Screening results from PubChem BioAssay.
In the library only some 3.4% were active in any assay of this set; here they are far more common.
PLC-gamma1 inh: inhibitors of human phospholipase C gamma1; AID 720700; purified PLC-gamma1, fluorogenic substrate, fluorescence; inhibition, % at 12.2 µM; hit rate 0.84% among 370,000
ADAM17 inh: ADAM17 inhibition, QFRET primary screen; recombinant ADAM17, EDANS/DABCYL FRET peptide cleavage; inhibition, % at 6.95 µM; hit rate 0.83% among 370,000;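 active = inhibition above the mean of compounds lying between control limits plus 3 SD, set per campaign, cut at about 8.5% in these data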;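 also: 0% = DMSO-only wells as the low control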
HGIII-sPLA2 inh: Inhibits HGIII-sPLA2 liposome hydrolysis, primary screen. AID 743126. inhibition, % at 12.2 µM. QFRET BODIPY PC-A2 liposome hydrolysis, fluorescence. hit rate 0.56% among 370,000;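 active = inhibition above mean plus 3 SD of compounds lying within the high and low control bounds, cut at about 19% in these data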;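 also: 0% = median of test compound wells and 100% = no enzyme DMSO wells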
PLCb3 inh: PLC-beta3 (human) inhibition, primary screen; Q01970; Purified PLC-beta3, fluorogenic substrate, fluorescence; inhibition, % at 12.2 µM; hit rate 0.18% among 370,000; AID 720704; in the data active = inhibition above about 11%;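 also: 0% = median of compound wells on plate and 100% = full blocker control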
Target sequence (Q01970 whole entry, looked up): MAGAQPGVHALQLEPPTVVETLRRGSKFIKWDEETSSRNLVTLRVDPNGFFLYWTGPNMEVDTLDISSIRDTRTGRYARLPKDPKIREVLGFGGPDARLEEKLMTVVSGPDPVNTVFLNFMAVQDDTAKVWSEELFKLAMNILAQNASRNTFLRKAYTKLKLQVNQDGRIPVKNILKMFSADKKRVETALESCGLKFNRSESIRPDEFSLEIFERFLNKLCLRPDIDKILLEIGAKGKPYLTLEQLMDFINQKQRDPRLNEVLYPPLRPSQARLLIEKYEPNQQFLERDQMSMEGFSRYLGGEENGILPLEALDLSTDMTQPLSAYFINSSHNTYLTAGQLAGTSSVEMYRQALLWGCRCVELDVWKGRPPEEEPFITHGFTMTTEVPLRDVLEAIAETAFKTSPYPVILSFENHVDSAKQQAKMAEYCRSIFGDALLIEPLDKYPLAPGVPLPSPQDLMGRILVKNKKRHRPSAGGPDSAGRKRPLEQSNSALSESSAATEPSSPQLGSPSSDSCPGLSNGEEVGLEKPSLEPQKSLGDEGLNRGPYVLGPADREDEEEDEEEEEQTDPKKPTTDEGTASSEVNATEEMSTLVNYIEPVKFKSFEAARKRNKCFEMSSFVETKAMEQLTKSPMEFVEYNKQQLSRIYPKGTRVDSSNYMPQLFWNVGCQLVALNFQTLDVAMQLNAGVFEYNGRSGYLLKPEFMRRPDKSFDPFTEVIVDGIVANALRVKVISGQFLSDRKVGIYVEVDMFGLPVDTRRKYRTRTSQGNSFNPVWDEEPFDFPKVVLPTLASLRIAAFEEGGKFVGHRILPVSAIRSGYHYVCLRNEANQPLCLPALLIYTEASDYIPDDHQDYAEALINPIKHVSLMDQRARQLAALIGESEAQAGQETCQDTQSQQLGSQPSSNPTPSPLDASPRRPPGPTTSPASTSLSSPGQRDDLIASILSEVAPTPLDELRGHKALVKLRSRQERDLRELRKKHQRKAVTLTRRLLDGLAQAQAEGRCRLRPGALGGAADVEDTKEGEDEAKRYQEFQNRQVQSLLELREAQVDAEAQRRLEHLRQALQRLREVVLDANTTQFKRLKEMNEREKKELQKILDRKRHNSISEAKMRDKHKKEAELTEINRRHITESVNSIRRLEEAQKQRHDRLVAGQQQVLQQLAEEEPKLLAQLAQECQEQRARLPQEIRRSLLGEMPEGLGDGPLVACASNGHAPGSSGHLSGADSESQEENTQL
ADAM10 inh: inhibitors of human ADAM10. hit rate 0.62% among 370,000. AID 720582. O14672. inhibition, % at 7 µM. recombinant ADAM10, EDANS/DABCYL FRET peptide cleavage, 3 h;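 active = inhibition above a per-campaign cutoff equal to the mean of compounds falling between control-based bounds plus 3 SD, cut at about 20% in these data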;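 also: 0% = DMSO wells while the 100% control is not disclosed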
proKLK7 act: activators of human kallikrein-7 zymogen; purified proKLK7, EDANS-DABCYL substrate fluorescence; 100% is mature enzyme control, 0% vehicle; activation, % at 7 µM; P49862; hit rate 0.9% among 370,000;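 active = activation above the mean of all tested compounds plus 3 SD, computed per campaign excluding outliers beyond control limits, cut at about 13% in these data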
ADAM10 confirm: confirmation of inhibitors of human ADAM10; shares compounds with ADAM10 inh; ADAM10 QFRET peptide cleavage, EDANS fluorescence; inhibition, % at 6.95 µM; hit rate 1% among 2,100; AID 743208;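 active = inhibition above about 20% chosen separately for each screening run, limit read from the data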;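 also: 0% = DMSO wells and 100% = marimastat wells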
ADAM17 ctr: ADAM17 inhibition, counter-screen for ADAM10 exosite hits; hit rate 0.5% among 2,100; inhibition, % at 6.95 µM; ADAM17 QFRET peptide cleavage, EDANS fluorescence; shares compounds with ADAM10 inh; AID 743214;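 active = mean triplicate inhibition above the solvent-only control wells' mean plus 3 SD, cut at about 12% in these data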;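 also: 0% = DMSO wells and 100% = marimastat wells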
ADAM10 counter: inhibits human ADAM10 in ADAM17 exosite counter-screen; shares compounds with ADAM17 inh; inhibition, % at 6.95 µM; hit rate 47% among 2,900; recombinant ADAM10, EDANS/DABCYL FRET peptide cleavage, 3 h;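 active = mean inhibition over the triplicate runs exceeds the activity threshold set in the earlier primary screen, cut at about 20% in these data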;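 also: 0% = DMSO wells and 100% = marimastat wells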
ADAM17 confirm: human ADAM17 inhibition, confirmation. shares compounds with ADAM17 inh. recombinant ADAM17, EDANS/DABCYL QFRET peptide cleavage. inhibition, % at 6.95 µM. hit rate 65% among 2,900;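 active = mean inhibition across replicates above the hit cutoff set in the primary screen, cut at about 8.5% in these data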;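 also: 0% = DMSO wells and 100% = marimastat wells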
PLCgamma1 ctr: inhibits human PLC-gamma1 in PLC-beta3 counter-screen; shares compounds with PLC-gamma1 inh; purified PLC-gamma1, fluorogenic substrate, fluorescence; inhibition, % at 12.3 µM; hit rate 3.1% among 3,300; AID 743258
PLCbeta3 conf: confirmation of human PLC-beta3 inhibitors; shares compounds with PLC-gamma1 inh; purified PLC-beta3, fluorogenic substrate fluorescence; inhibition, % at 12.3 µM; hit rate 1% among 3,300; in the data active = inhibition above about 11%
Numbers without * were called inactive; nt = no result shown. Rule as the data show it, unless noted: active = inhibition above about 9.5%; inactive = the rest.

SMILES	PLC-gamma1 inh	ADAM17 inh	HGIII-sPLA2 inh	PLCb3 inh	ADAM10 inh	proKLK7 act	ADAM10 confirm	ADAM17 ctr	ADAM10 counter	ADAM17 confirm	PLCgamma1 ctr	PLCbeta3 conf
CCCCCn1c(C)c(CC(=O)Nc2ccc(Oc3cccnc3)c(C)c2)c2ccccc21	-7.0	2.1	-23.8	-10.3	0.8	-0.3	nt	nt	nt	nt	nt	nt
CC(=O)Nc1cncc(-c2cccc(C(=O)NCCN(C)C)c2)n1	-5.7	-5.0	-0.2	-9.9	-26.8	1.2	nt	nt	nt	nt	nt	nt
CCOc1ccc(CCNC(=O)c2cc3sccc3n2CC)cc1OC	0.8	2.3	-7.3	0.3	0.3	0.3	nt	nt	nt	nt	nt	nt
CCO[C@H]1OC(C(=O)Nc2ccccc2)=C[C@@H](c2ccc(C(F)(F)F)cc2)[C@@H]1CCCO	10.1*	15.3*	-1.2	7.3	26.5*	-0.2	4.1	1.0	30.0*	18.1*	-2.9	4.5
O=C(CS(=O)c1cccc(C(F)(F)F)c1)Nc1ccccc1Cl (configuration not stated)	2.7	-0.2	-2.5	-51.1	0.5	0.9	nt	nt	nt	nt	nt	nt
COc1ccc2[nH]cc(C(C)c3c[nH]c4ccccc34)c2c1 (configuration not stated)	-4.8	3.1	-62.4	-8.2	0.4	-0.3	nt	nt	nt	nt	nt	nt
O=S1(=O)c2c(cccc2N2CC[C@@H](O)C2)O[C@@H]2CCN1C2	-1.8	-5.2	1.9	-1.7	-5.5	-0.6	nt	nt	nt	nt	nt	nt
CCc1ccc(NC(=O)CO/N=C(\C)c2cc3ccccc3o2)cc1	2.8	12.9*	-29.1	0.5	24.5*	-0.8	6.1	2.5	18.5	12.6*	nt	nt
CC1=CC(C)(C)N2C(=O)C3(NCCc4c3[nH]c3ccccc43)c3cc(C)cc1c32 (configuration not stated)	3.4	4.7	3.1	-4.6	9.5	-0.1	nt	nt	nt	nt	nt	nt
O=C(NCCc1c[nH]c2ccccc12)OCc1cn(Cc2cccc(F)c2F)nn1	-1.8	-5.8	-63.7	-1.6	-1.1	-0.1	nt	nt	nt	nt	nt	nt
c1ccc(Cn2ccc3ccc(-c4ccc5ccn(Cc6ccc7ccccc7c6)c5c4)cc32)cc1	-55.7	-12.2	8.4	-70.1	-32.4	-3.1	nt	nt	nt	nt	nt	nt
CCCCCCCCN1C(=O)[C@@H](CC(=O)NCCc2ccccc2OC)C[C@@]2(C(=O)OC)C1=C[C@H](C(C)(C)C)O[C@@H]2C	4.3	-1.6	4.9	4.2	-4.5	-0.5	nt	nt	nt	nt	nt	nt
CCc1nc2c(OCCC3CCCCC3)cccn2c1N(C)C(=O)c1ccc(C)cc1	10.2*	14.6*	17.9	2.9	29.4*	1.0	7.4	2.4	10.2	7.0	3.8	3.0
C#CCN(C[C@@H]1[C@@H](OC(=O)NC2CCCC2)[C@@H](OC(=O)NC2CCCC2)CN(C(=O)OC(C)C)N1C(=O)OC(C)C)S(=O)(=O)c1ccc(C)cc1	11.4*	15.1*	-18.7	0.5	32.5*	-0.6	5.5	2.7	54.1*	21.2*	-6.1	-6.6
COC(=O)[C@@H]1C[C@@]2(c3ccccc3)c3ccccc3N(S(=O)(=O)c3ccccc3)[C@H]2N1C(=O)CNC1CCCCC1	4.9	1.7	-11.9	3.7	6.4	0.4	nt	nt	nt	nt	nt	nt
COc1ccc(CSc2nc3ccccc3[nH]2)cc1	1.7	0.5	-3.9	2.6	8.9	0.2	nt	nt	nt	nt	nt	nt
Cn1c(N=Nc2ccccc2)nc2ccccc21	7.5	7.7	-0.4	12.3*	21.6*	-0.1	1.6	-0.5	nt	nt	-2.2	-1.5
CC(C)C[C@H](NC(=O)c1nc[nH]c1C(=O)NCC(=O)OC(C)(C)C)C(=O)OCc1ccccc1	9.9*	13.8*	-6.7	-3.6	30.2*	1.1	3.1	0.6	35.5*	18.6*	0.6	-5.1
CCOC(=O)C1=NOC(C(=O)NC2CCCC2)(C(=O)c2ccc(OC)cc2)C1 (configuration not stated)	3.1	1.7	7.2	-2.8	-1.0	0.0	nt	nt	nt	nt	nt	nt
C/C=C/C(=O)N1CCC(C(=O)NCC2COc3ccccc3O2)CC1 (configuration not stated)	3.1	2.4	6.4	4.0	8.1	0.2	nt	nt	nt	nt	nt	nt
COC(=O)[C@]12C[C@H](CC(=O)NCCCN3CCCC3=O)C(=O)N(Cc3cccc4ccccc34)C1=C[C@H](C(C)C)O[C@@H]2C1CC1	1.3	-4.9	-1.2	1.6	-4.4	0.1	nt	nt	nt	nt	nt	nt
Cc1cc(F)ccc1C(O)c1ncc(-c2ccc(Oc3ccccc3)cc2)[nH]1 (configuration not stated)	-3.4	11.8*	-8.1	-4.7	29.5*	-0.2	6.0	2.3	19.9*	14.2*	nt	nt
Cc1ccc(-n2c(Cc3cccs3)nnc2SCC(=O)Nc2cccc3ccccc23)cc1	13.3*	10.7*	-10.8	7.6	26.3*	0.7	7.6	2.0	16.2	8.1	1.8	1.6
Cc1ccnc(NS(=O)(=O)c2cccc3nsnc23)c1	9.9*	-0.5	11.7	2.1	20.4*	-0.1	1.6	1.4	nt	nt	-5.5	-2.4
COc1ccc([N+](=O)[O-])cc1NC(=S)NC(NC(=O)C(c1ccccc1)c1ccccc1)C(Cl)(Cl)Cl (configuration not stated)	11.6*	19.2*	0.6	8.4	32.1*	0.1	9.1	2.9	29.1*	13.9*	-3.6	-1.3
SMILES	PLC-gamma1 inh	ADAM17 inh	HGIII-sPLA2 inh	PLCb3 inh	ADAM10 inh	proKLK7 act	ADAM10 confirm	ADAM17 ctr	ADAM10 counter	ADAM17 confirm	PLCgamma1 ctr	PLCbeta3 conf
CC(C)(C)NC(=O)C(c1ccc(-c2ccccc2)cc1)N(C[C@H]1CC[C@@H]([C@@H]2CC[C@H](CO)O2)O1)C(=O)c1cccc(Cl)c1 (some centres not stated)	3.2	0.7	-2.6	-1.0	-5.9	0.5	nt	nt	nt	nt	nt	nt
Nc1c(C(=O)NCC(O)c2ccccc2)cnn1-c1ccccc1 (configuration not stated)	4.5	-0.7	2.5	-1.4	-5.9	0.2	nt	nt	nt	nt	nt	nt
COc1ccc(-c2cc(-c3nnc(SCC(=O)Nc4nccs4)n3N)[nH]n2)cc1	2.7	-2.0	-34.6	3.3	-0.7	-0.3	nt	nt	nt	nt	nt	nt
CCC(C(=O)OCC(=O)Nc1cc(Cl)cc(Cl)c1)c1ccccc1 (configuration not stated)	7.7	18.6*	-26.1	11.1*	42.1*	0.4	9.6	3.5	23.4*	12.3*	-0.3	1.3
CCC(O)(c1ccc(NC(=O)OC(C)(C)C)cc1)c1cc(OC)cc(OC)c1 (configuration not stated)	0.7	3.7	-28.6	1.1	10.9	0.0	nt	nt	nt	nt	nt	nt
COc1ccc(C(CC(=O)c2ccccc2)CC(=O)c2ccccc2)cc1	13.0*	10.7*	-8.7	-3.8	20.4*	0.3	2.3	0.8	4.9	4.8	6.4	3.5
